Results: the supplement of paper PMC6555819

What was measured:
Test in all cases: PBM binding z-score (relative to random genomic background probes); higher = stronger binding; sequences stand for … in GC…GCGATTGACAGCGTAGAATGAAGG
[1] = test system: FXR:RXRa (NR concentration 270 nM, RXRa partner concentration 90 nM)
In short: (§1)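 For binding z-scores, the reference was random background probes on custom Agilent 4×180K protein-binding microarrays. These arrays were incubated 1 h with ligand-free nuclear receptor dimers in PBS pH 7.4, 2% milk, 0.02% Triton X-100, 1 mM DTT, 0.2 mg/mL BSA and 0.4 mg/ml salmon testes DNA. Fluorescence was scanned after antibody detection of each partner (one per run) and regression-normalized.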

[2] = test system: LXRa:RXRa (NR concentration 270 nM, RXRa partner concentration 90 nM)
In short: as §1

[3] = test system: LXRa homodimer (NR concentration 270 nM)
In short: as §1

[4] = test system: LXRb:RXRa (NR concentration 270 nM, RXRa partner concentration 90 nM)
In short: as §1

[5] = test system: LXRb homodimer (NR concentration 270 nM)
In short: as §1

[6] = test system: PPARa:RXRa (NR concentration 270 nM, RXRa partner concentration 90 nM)
In short: as §1

[7] = test system: PPARg:RXRa (NR concentration 180 nM, RXRa partner concentration 90 nM)
In short: as §1

[8] = test system: PPARg:RXRa 270nM:90nM, anti-RXR (NR concentration 270 nM, RXRa partner concentration 90 nM)
In short: as §1

[9] = test system: PPARg:RXRa 30nM:10nM, anti-RXR (NR concentration 30 nM, RXRa partner concentration 10 nM)
In short: as §1

[10] = test system: PPARg:RXRa 90nM:30nM, anti-RXR (NR concentration 90 nM, RXRa partner concentration 30 nM)
In short: as §1

[11] = test system: PPARg:RXRa DBDmut IVT, anti-RXR (DBD mutation: RXRa K156A/R161A, NR concentration 270 nM, RXRa partner concentration 90 nM)
In short: as §1

[12] = test system: PPARg:RXRa IVT, anti-PPARg (NR concentration 270 nM, RXRa partner concentration 90 nM)
In short: as §1

[13] = test system: PPARg DBDmut:RXRa IVT, anti-PPARg (DBD mutation: PPARg1 K132A/R137A, NR concentration 270 nM, RXRa partner concentration 90 nM)
In short: as §1

[14] = test system: PPARg DBDmut IVT, anti-PPARg (DBD mutation: PPARg1 K132A/R137A, NR concentration 270 nM)
In short: as §1

[15] = test system: PPARg homodimer (NR concentration 180 nM)
In short: as §1

[16] = test system: PXR:RXRa (NR concentration 270 nM, RXRa partner concentration 90 nM)
In short: as §1

[17] = test system: PXR homodimer (NR concentration 270 nM)
In short: as §1

[18] = test system: RARa:RXR (NR concentration 270 nM, RXRa partner concentration 90 nM)
In short: as §1

[19] = test system: RARa homodimer (NR concentration 270 nM)
In short: as §1

[20] = test system: RARb:RXRa (NR concentration 270 nM, RXRa partner concentration 90 nM)
In short: as §1

| Sequence | PBM binding z-score [1] | PBM binding z-score [2] | PBM binding z-score [3] | PBM binding z-score [4] | PBM binding z-score [5] | PBM binding z-score [6] | PBM binding z-score [7] | PBM binding z-score [8] | PBM binding z-score [9] | PBM binding z-score [10] | PBM binding z-score [11] | PBM binding z-score [12] | PBM binding z-score [13] | PBM binding z-score [14] | PBM binding z-score [15] | PBM binding z-score [16] | PBM binding z-score [17] | PBM binding z-score [18] | PBM binding z-score [19] | PBM binding z-score [20] |
| --- | --- | --- | --- | --- | --- | --- | --- | --- | --- | --- | --- | --- | --- | --- | --- | --- | --- | --- | --- | --- |
| TCATATAGGTAAAACGTGAAAGTCGGTGTGGTAA | 0.91 | 0.644 | 0.37 | 0.856 | 0.255 | 2.09 | 2.92 | 4.34 | 4.63 | 4.71 | 6.04 | 2.88 | 0.79 | 1.01 | 1.25 | 0.221 | 0.241 | 0.571 | 1.24 | 0.406 |
| TCGAGTAGGTTACCAATGGGGCATTTAGCTTTCT | 0.00953 | 1.35 | -0.662 | 1.09 | -0.721 | 1.22 | 0.144 | 1.33 | 1.33 | 1.2 | 3.03 | 2.59 | -0.535 | -0.583 | -0.292 | 0.195 | -0.763 | 0.343 | -1.23 | 0.686 |
| CCTTATGGGTCAAGGTTATAGCACGGGTGGTACG | 4.02 | 2.78 | 0.0856 | 2.3 | -0.169 | 4.23 | 5.35 | 5.19 | 2.54 | 4.72 | 4.52 | 5.46 | 1.19 | 0.531 | 2.47 | 2.43 | 0.248 | 3.32 | 0.847 | 3.63 |
| ACTTACGGGTAAACGAGGTTATAGCACGCGTATA | 0.677 | 2.57 | 0.806 | 1.56 | 0.485 | 2.01 | 0.93 | 0.752 | 0.277 | 0.238 | 0.828 | 1.16 | -0.07 | 0.0677 | 0.611 | 1.65 | 0.138 | 2.32 | 0.806 | 0.846 |
| AGTCAAAGTTCACTAGGTAACGTAGGATTCAGCT | 5.02 | 4.93 | 3.02 | 2.92 | 0.939 | 4.65 | 7.24 | 6.38 | 3.58 | 5.79 | 2.76 | 4.99 | 0.535 | 0.509 | 2.04 | 3.89 | 2.85 | 2.82 | 0.778 | 4.83 |
| AGATGTAGGTTACATCCGGGTCATTCAGGCTATG | 2.09 | 4.32 | 0.937 | 2.54 | 0.043 | 4.14 | 5.05 | 4.32 | 1.77 | 3.53 | 7 | 7.07 | 0.707 | 1.29 | 1.58 | 3.72 | 2.06 | 3.68 | -0.0966 | 2.24 |
| TGTCTAAGTTCAAAGGTAACGTAAGTATCCACAC | 4.9 | 5.21 | 1.95 | 3.38 | 1.12 | 4.85 | 4.52 | 5.15 | 2.77 | 4.68 | -0.293 | 1.97 | 0.709 | 1.14 | 1.56 | 5.3 | 3.65 | 4.93 | 0.919 | 3.93 |
| ACTAGCAGACCAAGTTTGGGTCACTCAAACAAAG | -0.0358 | -0.0494 | -0.696 | 0.808 | -0.744 | 1.32 | -0.0128 | 0.182 | -0.186 | 0.531 | -0.311 | 0.415 | -0.191 | -0.505 | -0.222 | 0.6 | -0.393 | 1.12 | -0.119 | 0.992 |
| TTACCAAGGTGAGCTGAGGTCGCTGATCCAACTC | 1.17 | 0.578 | -0.612 | 0.416 | -1.44 | 1.52 | 0.0966 | 1 | -0.104 | 0.763 | 1.38 | 1.87 | -1.62 | -0.0566 | -0.197 | 3.58 | -0.341 | 1.5 | -1.47 | 1.95 |
| TCACCAAGGTGAGCTGAGGTCGTTGATCCAACTC | 1.24 | 0.999 | -0.747 | 0.743 | -1.63 | 1.6 | 0.00194 | 1.01 | 0.915 | 0.958 | 1.73 | 1.53 | -0.807 | -0.69 | 0.0757 | 5.13 | -0.0817 | 2.65 | -0.943 | 1.61 |
| TCTAGCAGGCCAGAGGGTCGCTCAAGAGGTACGG | -2.83 | -0.514 | -0.98 | -0.425 | -1.97 | 0.269 | 0.213 | 1.29 | 1.69 | 1.37 | 0.74 | -0.213 | -1.68 | -1.41 | -0.918 | -0.366 | -0.896 | -0.208 | -1.48 | 0.463 |
| AGAATGAGGTTATTAAGATCCGGGAATTGCGGTC | 1.33 | 2.41 | -0.0229 | 1.24 | -0.217 | 2.49 | 1.06 | 1.15 | 0.0449 | 0.869 | 2.93 | 2.17 | 0.655 | 0.352 | 1.11 | 0.959 | 0.153 | 1.28 | -0.0311 | 1.48 |
| TAGCCTAGGTCATGCGGGCCAGTAAAGTGTCGGC | 3.65 | 3.17 | -0.0418 | 1.66 | -0.608 | 3.69 | 2.07 | 2.27 | -0.0823 | 1.37 | 1.41 | 2.75 | 0.246 | -0.0156 | 0.811 | 1.51 | -0.33 | 2.44 | -0.385 | 3.78 |
| CCAGACAGGTGAAAGCTAACTCAGTCTGGTACGC | -0.364 | -0.206 | -0.559 | -0.0941 | -0.593 | 0.302 | 0.368 | -0.0659 | -0.35 | -0.285 | 1.15 | 0.32 | -0.519 | -0.546 | -0.106 | -0.352 | -0.314 | -0.197 | -0.137 | 0.542 |
